Each structure is given as a SMILES string. Values joined by “and” are separate entries in the source; they are usually repeats but may differ in a detail not shown here. Identical values can stand only once. Results filed as inconclusive are left out. Entries that show only a call come without a potency. Active and inactive are the calls of the source. Calls follow the shape of the dose curve; as a rule, active = well fitted cell-killing curve with a large enough effect; inconclusive = small, poorly fitted or top-dose-only effect; inactive = no such curve, though single readings can be large or run the other way.
Potency is read from the fitted curve at half-maximal effect.

The first assay in a line: qHTS of pediatric cancer cell lines to identify multiple opportunities for drug repurposing: Primary screen for SK-N-SH cells (AID 1347098). Also: nearly all actives have a fitted effect of over 65% in size. Particulars: SK-N-SH viability, CellTiter-Glo luminescence, 48 h; series mostly up to 57 µM. The method in brief: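 Cells (500-1,000/well) rested 5 h, then received compounds for 48 h; metabolically active cells were measured by CellTiter-Glo luminescence. Final concentrations spanned up to 46 µM (MIPE, 11-point) or 0.59 nM-46 µM (NPC, 8-point) in primary screens, 11-point in follow-ups.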
Turning to `O=S(=O)(O)CCS`, the Potency result is “inactive”.

Consider `CC(=O)Oc1ccccc1C(=O)Nc1ncc([N+](=O)[O-])s1`, for which the Potency entry was “inactive”. Still for that read-out and setting: the same measure for `CCC(C)(C)c1ccc(CC(C)CN2C[C@@H](C)O[C@@H](C)C2)cc1` (some centres not stated): “inactive”; for `CC(C)(Sc1cc(C(C)(C)C)c(O)c(C(C)(C)C)c1)Sc1cc(C(C)(C)C)c(O)c(C(C)(C)C)c1`: “inactive”. With `COc1ccc2c(c1)c(CC(=O)OCC(=O)O)c(C)n2C(=O)c1ccc(Cl)cc1`, the Potency result is “inactive”. For `Cc1c(-c2ccc(O)cc2)n(Cc2ccc(OCCN3CCCCCC3)cc2)c2ccc(O)cc12`, the Potency entry is “inactive”. Regarding `CC[C@H](C)C(=O)O[C@H]1C[C@@H](C)C=C2C=C[C@H](C)[C@H](CC[C@@H]3C[C@@H](O)CC(=O)O3)[C@H]21`, the Potency was 4.86 µM (active) and 19.2 µM (active). Same read-out and setting: the same measure for `C[C@@H](CN1CC(=O)NC(=O)C1)N1CC(=O)NC(=O)C1`: “inactive”; for `O[C@@H](CNC[C@H](O)[C@H]1CCc2cc(F)ccc2O1)[C@@H]1CCc2cc(F)ccc2O1`: 27.3 µM (active). As for `CCOC(=O)[C@H](CCc1ccccc1)N[C@H]1CCc2ccccc2N(CC(=O)O)C1=O`, the Potency is 24.1 µM (active). Same read-out and setting: next, `NC(=O)c1cccc(N)c1`: “inactive”; `Clc1ccccc1CN1CCc2sccc2C1`: “inactive”. The same measure, in the same setting: next, `CC1CC2C3CCC4=CC(=O)C=C[C@]4(C)[C@@]3(F)[C@@H](O)C[C@]2(C)[C@@]1(O)C(=O)CO` (some centres not stated): “inactive”; `O=c1cc(O)c(Cl)c[nH]1`: “inactive”. Still for that read-out and setting: next, `COc1cc2ncnc(Nc3cccc(Cl)c3)c2cc1OC`: 8.57 µM (active); `Cc1cccc(N(C)C(=S)Oc2ccc3ccccc3c2)c1`: 15.2 µM (active); `CN(Cc1cc(Br)cc(Br)c1N)C1CCCCC1`: “inactive”. Take `OCc1ccc(-c2nn(Cc3ccccc3)c3ccccc23)o1`: the Potency result was “inactive”. In the case of `CC(C)NCC(O)c1ccc(NS(C)(=O)=O)cc1` (configuration not stated), the Potency result was “inactive”. In the case of `N[C@@H](Cc1ccc(O)c(O)c1)C(=O)O`, the Potency result is “inactive”.

The next assay can be described thus: qHTS of pediatric cancer cell lines to identify multiple opportunities for drug repurposing: Primary screen for NB1643 cells (AID 1347099). Also: nearly all actives have a fitted effect of over 50% in size. Conditions: NB1643 neuroblastoma viability, CellTiter-Glo luminescence, 48 h; series mostly up to 46 µM. The method in brief:
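ATP-based luminescence (CellTiter-Glo) quantifies viability after a 48-hour exposure. Compounds are dosed across 8 or 11 final concentrations; DMSO and 2.3 µM bortezomib serve as controls.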
For the compound `CC(=O)Oc1ccccc1C(=O)Nc1ncc([N+](=O)[O-])s1`, the Potency was 42.9 µM (active) and 21.1 µM (active). In the case of `CCC(C)(C)c1ccc(CC(C)CN2C[C@@H](C)O[C@@H](C)C2)cc1` (some centres not stated), the Potency entry is “inactive”. Turning to `CC(C)(Sc1cc(C(C)(C)C)c(O)c(C(C)(C)C)c1)Sc1cc(C(C)(C)C)c(O)c(C(C)(C)C)c1`, the Potency result was “inactive”. Same read-out and setting: the same measure for `COc1ccc2c(c1)c(CC(=O)OCC(=O)O)c(C)n2C(=O)c1ccc(Cl)cc1`: “inactive”. With `Cc1ccnc2c1NC(=O)c1cccnc1N2C1CC1`, the Potency result was “inactive”. Still for that read-out and setting: the same measure for `Cc1c(-c2ccc(O)cc2)n(Cc2ccc(OCCN3CCCCCC3)cc2)c2ccc(O)cc12`: “inactive”; for `CCC(=O)O[C@]1(C(=O)SCF)[C@H](C)C[C@H]2[C@@H]3C[C@H](F)C4=CC(=O)C=C[C@]4(C)[C@@]3(F)[C@@H](O)C[C@@]21C`: “inactive”.

On to `CC[C@H](C)C(=O)O[C@H]1C[C@@H](C)C=C2C=C[C@H](C)[C@H](CC[C@@H]3C[C@@H](O)CC(=O)O3)[C@H]21`, for which the Potency result is “inactive”.

For the compound `C[C@@H](NCCCc1cccc(C(F)(F)F)c1)c1cccc2ccccc12`, the Potency result is “inactive”. The same measure, in the same setting: the same measure for `NC(=O)c1cccc(N)c1`: “inactive”; for `Clc1ccccc1CN1CCc2sccc2C1`: “inactive”. Turning to `O=C(O)C1CCCN(CCC=C(c2ccccc2)c2ccccc2)C1` (configuration not stated), the Potency result is “inactive”. Same read-out and setting: next, `COc1cc2ncnc(Nc3cccc(Cl)c3)c2cc1OC`: 372 nM (active); `CN(Cc1cc(Br)cc(Br)c1N)C1CCCCC1`: “inactive”; `OCc1ccc(-c2nn(Cc3ccccc3)c3ccccc23)o1`: “inactive”. The same measure, in the same setting: the same measure for `Nc1nc(N)c2nc(CNc3ccc(C(=O)NC(CCC(=O)O)C(=O)O)cc3)cnc2n1` (configuration not stated): “inactive”; for `CC(C)NCC(O)c1ccc(NS(C)(=O)=O)cc1` (configuration not stated): “inactive”. On the same count and under the same terms, the same measure for `CCCCS(=N)(=O)CCC(N)C(=O)O` (configuration not stated): “inactive”.

For the compound `CCCCCCNC(=O)n1cc(F)c(=O)[nH]c1=O`, the Potency is 5900 nM (active).

A short description of another assay: qHTS of pediatric cancer cell lines to identify multiple opportunities for drug repurposing: Primary screen for LAN-5 cells (AID 1347100). Conditions: LAN-5 neuroblastoma viability, CellTiter-Glo luminescence, 48 h; series mostly up to 46 µM. The method in brief: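 Cells (500-1,000/well) in growth media were settled 5 h at 37 degrees C, then given compounds for 48 h. Viability was read as CellTiter-Glo luminescence. Primary runs used MIPE at 11 points (0.78 nM-46 µM) and NPC at 8 points (0.59 nM-46 µM); follow-ups used 11 points.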
For `O=S(=O)(O)CCS`, the Potency entry is “inactive”. Same read-out and setting: next, `CC(=O)Oc1ccccc1C(=O)Nc1ncc([N+](=O)[O-])s1`: 27 µM (active) and 15 µM (active); `CCC(C)(C)c1ccc(CC(C)CN2C[C@@H](C)O[C@@H](C)C2)cc1` (some centres not stated): “inactive”. On the same count and under the same terms, next, `CC(C)(Sc1cc(C(C)(C)C)c(O)c(C(C)(C)C)c1)Sc1cc(C(C)(C)C)c(O)c(C(C)(C)C)c1`: “inactive”. Same read-out and setting: next, `CC[C@H](C)C(=O)O[C@H]1C[C@@H](C)C=C2C=C[C@H](C)[C@H](CC[C@@H]3C[C@@H](O)CC(=O)O3)[C@H]21`: “inactive”; `C[C@@H](CN1CC(=O)NC(=O)C1)N1CC(=O)NC(=O)C1`: 4.18 µM (active). As to `O=c1cc(O)c(Cl)c[nH]1`, the Potency entry is “inactive”. For `O=C(O)C1CCCN(CCC=C(c2ccccc2)c2ccccc2)C1` (configuration not stated), the Potency entry is “inactive”.

In the case of `CC(C(=O)O)c1ccc2c(c1)CC(=O)c1ccccc1S2` (configuration not stated), the Potency entry is “inactive”.

As to `OCc1ccc(-c2nn(Cc3ccccc3)c3ccccc23)o1`, the Potency result was “inactive”. Take `CC(C)NCC(O)c1ccc(NS(C)(=O)=O)cc1` (configuration not stated): the Potency entry is “inactive”.

In the case of `N[C@@H](Cc1ccc(O)c(O)c1)C(=O)O`, the Potency result is “inactive”. Take `CCCCS(=N)(=O)CCC(N)C(=O)O` (configuration not stated): the Potency entry is “inactive”.
